Screens (PubChem BioAssay)
Only some compounds are listed: those with a hit (about 10% of all), similar ones and a draw of the others.
GPT2 inhibitor: Primary qHTS assay for inhibitors of Glutamate pyruvate transaminase 2 (GPT2); Alanine aminotransferase 2 (Homo sapiens), Q8TD30; Potency, µM (doses to about 57.7 µM), without a hit: at the top dose activity change, negative = inhibition, actives largely listed as inhibitors; 0.25% of 100,000 active; Recombinant GPT2, coupled pyruvate oxidase/HRP Amplex Red fluorescence; also: % is scaled to controls: 0 for no effect and ±100 for the full control effect; nearly all actives have a fitted effect of over 60% in size
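Recombinant GPT2 (10ng/uL) with 250uM a-KG and 2mM L-alanine, 30 min at room temperature, in HEPES pH 7.5 buffer. Pyruvate detected by pyruvate oxidase/HRP/Amplex Red fluorescence after 30 min in the dark; AOA (50uM) as positive control.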
FLuc inh-1: Firefly luciferase inhibition profiling of diverse chemical library using quantitative high-throughput screening; Luciferin 4-monooxygenase (Photinus pyralis), P08659; purified P. pyralis luciferase, luminescence, biochemical; Potency, µM (top dose mostly 115 µM), actives largely listed as inhibitors; 2.5% of 76,000 active; AID 1347043, 2019; also: % is scaled to controls: 0 for no effect and ±100 for the full control effect; nearly all actives have a fitted effect of over 65% in size
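Luminescence read by CCD imager after adding enzyme (10nM final) to wells holding compound, titrated in qHTS. Substrates 10uM each D-luciferin and ATP; buffer 50mM Tris acetate pH 7.5, 10mM Mg acetate, Tween-20, BSA.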
NIH3T3 tox: Cytotoxic Profiling in NIH 3T3 Cell Line of Diverse Libraries Using Quantitative High-Throughput Screening; NIH 3T3 viability, CellTiter-Glo ATP luminescence, 48-72 h; Potency, µM (doses to about 96.7 µM), without a hit: at the highest dose activity change, negative = cytotoxicity, actives largely listed as inhibitors; 4.3% of 94,000 active; AID 1345082, 2018; also: % is scaled to controls: 0 for no effect and ±100 for the full control effect; nearly all actives have a fitted effect of over 55% in size
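Mouse fibroblast NIH 3T3 cells, 400 per well, received compound via pintool and were incubated for 48 or 72 hr prior to CellTiter-Glo ATP luminescence measurement.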
NPR1 antag: Natriuretic polypeptide receptor (hNpr1) antagonism - Primary qHTS. Atrial natriuretic peptide receptor 1 (Homo sapiens), P16066. HEK293 hNpr1 GloSensor cGMP, ANP-stimulated luminescence. Potency, µM (series often up to 46.3 µM), inactives show top-dose activity change, negative = inhibition, hits mostly inhibitors. 1.6% of 76,000 active. AID 1347048, 2019; calls by dose curve; also: % is scaled to controls: 0 for no effect and ±100 for the full control effect; nearly all actives have a fitted effect of over 60% in size
Target sequence (P16066 whole entry, looked up): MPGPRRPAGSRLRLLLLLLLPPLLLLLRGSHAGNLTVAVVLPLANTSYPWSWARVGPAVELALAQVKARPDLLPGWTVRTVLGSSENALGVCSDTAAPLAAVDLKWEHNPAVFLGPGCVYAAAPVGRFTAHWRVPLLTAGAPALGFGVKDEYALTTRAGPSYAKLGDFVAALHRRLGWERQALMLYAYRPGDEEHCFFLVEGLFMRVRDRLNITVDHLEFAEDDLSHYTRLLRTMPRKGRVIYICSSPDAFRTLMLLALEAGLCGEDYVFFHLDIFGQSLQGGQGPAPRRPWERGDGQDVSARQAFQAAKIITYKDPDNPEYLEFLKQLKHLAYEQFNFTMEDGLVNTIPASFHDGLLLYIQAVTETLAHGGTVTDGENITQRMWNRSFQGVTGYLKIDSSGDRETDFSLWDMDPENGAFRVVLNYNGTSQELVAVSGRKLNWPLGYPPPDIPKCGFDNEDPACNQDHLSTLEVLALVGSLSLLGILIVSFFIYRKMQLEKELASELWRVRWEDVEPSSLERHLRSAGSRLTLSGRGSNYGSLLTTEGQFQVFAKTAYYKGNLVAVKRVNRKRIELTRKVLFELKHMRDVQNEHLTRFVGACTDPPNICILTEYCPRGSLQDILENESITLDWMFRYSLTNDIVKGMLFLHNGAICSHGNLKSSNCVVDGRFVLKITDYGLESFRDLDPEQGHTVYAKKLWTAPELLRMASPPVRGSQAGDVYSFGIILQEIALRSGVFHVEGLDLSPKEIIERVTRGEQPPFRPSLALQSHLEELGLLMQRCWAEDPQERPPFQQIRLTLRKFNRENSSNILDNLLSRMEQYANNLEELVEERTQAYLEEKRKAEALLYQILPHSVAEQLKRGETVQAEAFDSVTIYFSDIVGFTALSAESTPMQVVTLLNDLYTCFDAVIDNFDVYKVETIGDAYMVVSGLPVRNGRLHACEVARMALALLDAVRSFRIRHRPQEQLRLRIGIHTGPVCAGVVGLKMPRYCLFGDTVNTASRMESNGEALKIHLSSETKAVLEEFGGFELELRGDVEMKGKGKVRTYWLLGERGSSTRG
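HEK293 cells stably expressing human Npr1 and cGMP GloSensor pGS-40F, loaded 2 h with 2% GloSensor reagent, given compound 30 min at room temperature. Luminescence read before and 20 min after 0.1 nM hNppA.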
HEK293 tox: Cytotoxic Profiling in HEK 293 Cell Line of Diverse Libraries Using Quantitative High-Throughput Screening | AID 1345083, 2018 | HEK 293 viability, ATP luminescence (CellTiter-Glo), 48-72 h | 6.6% of 94,000 active | Potency, µM (series often up to 115 µM), without a hit: top-dose activity change, negative = cytotoxicity, most hits filed as inhibitors; also: % is scaled to controls: 0 for no effect and ±100 for the full control effect; nearly all actives have a fitted effect of over 60% in size
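250 HEK 293 cells/well; compound by pintool; incubated 48 or 72 hr at 37 degree Celsius; CellTiter-Glo added, 10 min RT, luminescence imaged.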
FLuc SDR no ATP: Firefly luciferase (FLuc-C-HiBiT) SDR gain of signal screen - without ATP; shares compounds with FLuc inh-1; Purified FLuc-C-HiBiT, Nano-Glo HiBiT luminescence, no ATP; Potency, µM (top dose mostly 32.7 µM), inactives show top-dose activation (signal gain), most hits filed as activators; 7.8% of 1,300 active; also: nearly all actives have a fitted effect of over 55% in size
FLuc SDR ATP: Firefly luciferase (FLuc-C-HiBiT) SDR gain of signal screen - plus ATP; purified FLuc-C-HiBiT + ATP, HiBiT complementation luminescence; Potency, µM (titrated, usually from 32.7 µM), without a hit: top-dose activation (gain of signal), most hits filed as activators; shares compounds with FLuc inh-1; 8.7% of 1,300 active;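 also: signal reports ligand binding via conformational change of the enzyme rather than luciferase catalysis; % of control where 0% means no effect; nearly all actives have a fitted effect of over 55% in size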
FLuc inh-2: Firefly luciferase (FLuc-C-HiBiT) enzymatic inhibition screen - Functional assay; shares compounds with FLuc inh-1; purified FLuc-C-HiBiT enzyme, luciferin luminescence; Potency, µM (doses to about 32.7 µM), for the others: at the top dose activity change, negative = inhibition, hits mostly inhibitors; 42% of 1,300 active; also: % is scaled to controls: 0 for no effect and ±100 for the full control effect; nearly all actives have a fitted effect of over 70% in size
An asterisk follows results filed as active; i = inactive; ? = inconclusive; . = no result given; [ ] = dose if it differs, or a comment. Unless noted, calls follow the shape of the dose curve; as a rule, active = well fitted curve in the direction sought with a large enough effect; inconclusive = small, poorly fitted or top-dose-only effect, or another doubt; inactive = no such curve, though single readings can be large; an effect the other way counts as inactive or inconclusive. Potency is read from the fitted curve at half-maximal effect.

SMILES | GPT2 inhibitor | FLuc inh-1 | NIH3T3 tox | NPR1 antag | HEK293 tox | FLuc SDR no ATP | FLuc SDR ATP | FLuc inh-2
COc1cccc2cc(C(=O)Nc3ccc(CC(=O)O)cc3)c(=O)oc12 | . | . | . | . | . | 2.5µM* | 1.8µM* | 3.1µM*
COc1ccccc1OC(C)C(=O)Nc1ccc(-c2nc3ccccc3s2)cc1 (stereo not drawn) | . | . | . | . | . | 15% | 13% | -10%
Cn1nc(C(=O)NCc2cccnc2)c2c1CN(C(=O)CC1CCCCC1)C2 | 4% | . | -29% | . | -27% | . | . | .
COCCOC1CCOC2(CCN(S(=O)(=O)c3c(C)noc3C)CC2)C1 (stereo not drawn) | -5% | i | -13% | 7% | -3% | . | . | .
Nc1c(C(=O)Nc2ccc(C(=O)O)cc2)sc2nc3c(cc12)CCCC3 | . | . | . | . | . | 11µM* | 0.25µM* | 0.18µM*
C=CC1C(O[C@@H]2O[C@H](CO)[C@@H](O)[C@H](O)[C@H]2O)OC=C(C(=O)OC)C1CC(=O)O (stereo partly drawn) | -13%[27.3 µM] | . | . | . | . | . | . | .
COc1ccccc1-c1nc(-c2ccc(C(=O)O)cc2)no1 | . | . | . | . | . | 16% | 2.2µM* | 2µM*
COCCNc1ncc(-c2cccc(NC(C)=O)c2)c2c1OCC2 | 3%[88.5 µM] | 6.3µM* | ? | ? | ? | 24%[49.3 µM] | ? | ?
O=C(c1ccccc1Br)N1CCN(c2cc(-c3cccs3)[nH]n2)CC1 | -8% | i | ? | -25% | ? | . | . | .
CNCc1ccccc1-c1ccccc1 | i | . | -31%[174 µM] | . | -29%[230 µM] | . | . | .
Cc1ccc(NC(=O)CCc2c(C)nc3cc(-c4ccccc4)nn3c2C)cc1F | . | . | . | . | . | 13% | ? | ?
Nc1ccc2nc(-c3ccc(O)cc3)sc2c1 | . | . | . | . | . | 3.9µM* | ? | 0.62µM*
COc1cccc(C(=O)N2CCCC(C(=O)N3CCC(c4nc5ncccc5[nH]4)CC3)C2)c1 (stereo not drawn) | 3% | . | 0% | . | 3% | . | . | .
CN(C)c1cccc(C(=O)Nc2ccc3c(N4CCOCC4)ncnc3c2)c1 | -10% | 13µM* | -66% | -14% | ? | 27% | ? | ?
COCCNC(=O)C1CCN(C(=O)c2nnn3c2COC(c2ccc(C)cc2)C3)CC1 (stereo not drawn) | i | 5.6µM* | i | -2% | 9% | 12% | ? | ?
CCCn1cc(-c2ccncc2)cc1C(=O)N1CCN(c2ccccn2)CC1 | i | i | ? | ? | ? | . | . | .
COc1ccc(-c2cc(N3CCC(NC(=O)Cc4cccc(OC)c4)CC3)n[nH]2)cc1 | -6% | i | ? | -7% | ? | . | . | .
Cc1ccc(Cl)cc1-n1ncc2c(N3CCC(C)CC3)ncnc21 | . | . | . | . | . | 13% | 8% | -8%
O=c1cc(-c2ccncc2)oc2c(-c3ccccc3F)nccc12 | 3%[88.5 µM] | i | ? | 12%[70.6 µM] | ? | . | . | .
COc1ccc(NC(=O)Nc2ccc(C)n(CC(=O)N3CCCCCC3)c2=O)cc1 | -8% | 8.9µM* | i | -1% | -2% | ? | ? | 9.9µM*
COCCNC(=O)C1(C)CN(C)Cc2ccc(Nc3ccccc3)nc21 (stereo not drawn) | -5%[88.5 µM] | i | -23%[138 µM] | 0%[70.6 µM] | ? | . | . | .
CCNC(=O)N[C@H]1[C@H](O)[C@@H](N2CCC(Cc3ccccc3)CC2)[C@@H]2OC[C@H]1O2 | -22%[88.5 µM] | i | -25%[174 µM] | -4%[70.6 µM] | -16%[172 µM] | . | . | .
CN(CC(O)COc1ccccc1CN1CCCOCC1)C1CCCCC1 (stereo not drawn) | i | i | ? | 2% | ? | . | . | .
c1ccc(COc2cccc(-c3nc4ccccc4s3)c2)cc1 | . | . | . | . | . | 26% | 18% | 5µM*
CCn1cc(-c2ccc(C)cc2)cc1C(=O)O | i | ? | -19% | 2% | ? | 14% | 10% | -13%
SMILES | GPT2 inhibitor | FLuc inh-1 | NIH3T3 tox | NPR1 antag | HEK293 tox | FLuc SDR no ATP | FLuc SDR ATP | FLuc inh-2
CN(C)c1ccc(NC(=O)c2ccc3c(c2)N(C)C2CCCCN2C3=O)cc1 (stereo not drawn) | ? | 2.8µM* | ? | -10% | ? | 14% | 17% | ?
COc1ccc(C(=O)N2CCC(C(=O)N3CCC4(CC3)CC(=O)Nc3ccccc3O4)CC2)cc1 | -4% | . | i | . | -7% | . | . | .
O=C(Cc1ccccc1Cl)N1CCCN(c2cc(-c3ccccc3)[nH]n2)CC1 | ? | i | ? | -9% | ? | . | . | .
CCOc1ccc(Nc2nc(-c3ccccc3)no2)cc1 | i | 0.79µM* | 18µM* | 10µM* | -73% | 16% | 17% | 5µM*
CSCC(=O)N[C@H]1CCN2C(=O)c3cc(-c4ccc(SC)cc4)ccc3NC(=O)[C@H]12 | i | 13µM* | -17% | 5% | -8% | 23% | 15% | ?
Clc1ccc(-c2cc3c(cn2)CN(Cc2ccncc2)CCN3)cc1 | -28%[88.5 µM] | 2.2µM* | ? | ? | 89µM* | 31%[49.3 µM] | ? | 16µM*
COc1ccc(NC(=O)N2CCCCCC2c2nc(C)no2)cc1 (stereo not drawn) | 3% | . | -4% | . | -1% | . | . | .
C=CCN(Cc1cccc(OCC)c1)C(=O)CC1CNCCO1 (stereo not drawn) | -23% | i | -22% | 0% | -21% | . | . | .
O=C(Nc1c(C(=O)Nc2ccc(F)cc2)oc2ccccc12)c1cc2ccccc2o1 | . | . | . | . | . | 22% | 14% | 7.9µM*
CC1(c2ccccc2)N(Cc2ccccc2C#N)C(=O)OC12CCN(Cc1ccccc1F)CC2 (stereo not drawn) | -11% | i | ? | -16% | ? | . | . | .
CCCc1noc(-c2nc(-c3ccccc3F)no2)n1 | i | 5.6µM* | -12% | ? | -19% | 14% | 20% | ?
Cc1ccc(S(=O)(=O)N2CC[C@@H](CC(=O)O)[C@@H](CCN(CCN3CCOCC3)c3ccccc3)C2)cc1 | i | i | -22% | 2% | -3% | . | . | .
Cc1ccc(/C=C/C(=O)N2CCC(c3nc4ccccc4o3)CC2)cc1 | . | . | . | . | . | 12% | ? | ?
Cc1nc(NC(=O)C2CC(=O)N(c3n[nH]c4cccc(F)c34)C2)sc1C (stereo not drawn) | 1% | i | -9% | 2% | ? | . | . | .
